# Screening data from PubChem.
# A selection: hits, their analogues and other compounds. The true share with any hit is near 27%.
# CYP2C19 act: cytochrome P450 2C19 (human) activation | P33261 | recombinant CYP2C19, luciferin-H EGE luminescence; hits give high values; 0 = fully inhibited enzyme, 1 = untreated enzyme | 96,000 tested, under 10 active | activation factor at 5 µM | AID 1025;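 active = activation factor of at least 2 at 5 µM in the primary screen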;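 note: 0 = wells with 2.5 mM tranylcypromine and 1 = vehicle-only wells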
# Cav3 T inh: human Cav3.2 channel inhibition, primary screen; O95180; Cav3.2-expressing cells, Fluo-4 calcium fluorescence FDSS; hits give low values; B-score at 10 µM; hit rate 4% among 100,000;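 active = single-dose well whose peak fluorescence ratio is a statistical outlier from its plate by either plate-standardised score or position-corrected B-score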
# CYP2C19 inhib: inhibitors of human CYP2C19; P33261; CYP2C19 Supersomes, luciferin-H EGE luminescence, 30 min; inhibition, % at 5 µM; hit rate 21% among 96,000;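 active = CYP2C19 inhibition above a set limit at 5 µM in the primary screen, cut at about 50% in these data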;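 note: plate controls were negative control wells for no effect and 2.5 mM tranylcypromine positive control for full effect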
# CYP2C9 activ: increases human cytochrome P450 2C9 activity; P11712; recombinant CYP2C9, luciferin-H conversion, luminescence; hits give high values; factor 1 = untreated enzyme, 0 = blocked; activation factor at 5 µM; hit rate 1.4% among 96,000;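 active = activation factor of 2 or more for CYP2C9 at a 5 µM dose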;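 note: 0 = sulfaphenazole-blocked wells and 1 = vehicle-only wells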
# Target sequence (P11712 whole entry, looked up): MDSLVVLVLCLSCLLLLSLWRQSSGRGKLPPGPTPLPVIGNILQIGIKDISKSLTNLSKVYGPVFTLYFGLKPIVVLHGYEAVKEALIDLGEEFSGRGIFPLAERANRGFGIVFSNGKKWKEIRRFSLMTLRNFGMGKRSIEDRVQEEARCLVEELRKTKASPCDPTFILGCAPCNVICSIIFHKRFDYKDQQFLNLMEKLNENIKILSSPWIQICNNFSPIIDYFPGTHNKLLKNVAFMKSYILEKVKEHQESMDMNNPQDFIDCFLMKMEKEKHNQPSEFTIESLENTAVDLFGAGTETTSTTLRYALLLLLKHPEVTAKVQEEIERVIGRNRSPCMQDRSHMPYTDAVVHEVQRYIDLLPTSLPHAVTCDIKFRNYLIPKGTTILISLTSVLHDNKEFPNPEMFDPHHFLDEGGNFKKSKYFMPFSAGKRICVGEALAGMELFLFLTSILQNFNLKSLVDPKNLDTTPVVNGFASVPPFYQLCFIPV
# CYP2C9 inhib: blocks human cytochrome P450 2C9; CYP2C9 Supersomes, luciferin-H conversion, luminescence; inhibition, % at 5 µM; hit rate 20% among 96,000;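 active = blocking of liver enzyme CYP2C9 beyond about 50% at 5 µM, limit read from the data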
# * hit, by the source's call; · = not tested or not shown; ! = not active in a repeat.
SMILES,CYP2C19 act,Cav3 T inh,CYP2C19 inhib,CYP2C9 activ,CYP2C9 inhib
Cn1c(SC/C=C/c2ccccc2)nnc1-c1cnccn1,0.8,-1.2,23,0.9,5
O=C(c1ccc(Cl)nc1)N1CCc2ccccc2C1,0,-1.1,98*,0.5,47
CN1C(=O)c2cccc3c(S(=O)(=O)NCc4ccco4)ccc1c23,0.1,0.99,94*,0.2,79*
Cc1cc(N2CCN(S(=O)(=O)c3ccc4c(c3)OCCO4)CC2)n2ncnc2n1,0.8,0.74,16,1,3
Cn1c(Sc2ccc(Br)cc2)c(C=O)c2ccccc21,0.7,0.13,27,0.5,50
CCn1c(SCC(=O)Nc2ccc(C(C)=O)cc2)nc2ccccc21,1.1,1.1,-8,1.1,-15
CCN(c1ccccc1)S(=O)(=O)c1ccc(C(=O)Nc2nnc(COC)o2)cc1,1.1,·,-8,0.3,70*
COc1ccc(-c2cc(-c3cccs3)c(C#N)c(SCC(=O)NCc3ccccc3OC)n2)cc1,0.8,1.1,17,0.6,40
COc1ccc(C)cc1NC(=O)C1CCN(S(=O)(=O)c2cccc3cccnc23)CC1,1.1,-0.29,-7,2.7*,-174
COc1ccccc1C(=O)Nc1ccccn1,0.7,0.41,28,1,-3
CC(=O)Nc1ccc(S(=O)(=O)N(CCO)Cc2ccccc2)cc1,0.4,0.25,56*,0.3,71*
CSc1nc(Sc2ccccc2Cl)c2ccccc2n1,1.1,-0.6,-6,1,-5
COCCN1C(=O)N[C@@H](c2ccccc2)C(C(C)=O)=C1C,·,0.84,·,·,·
Cc1cc(C)nc(SCC2COc3ccccc3O2)n1 (stereo not given),0.5,-2.6,47,0.8,17
Cc1nn(C)c(C)c1C(=O)NN,1,0.89,2,0.9,11
CCCC(=O)Nc1ncnc2c1ncn2[C@@H]1O[C@@H]2COP(=O)(O)O[C@H]2[C@H]1OC(=O)CCC,·,0.039,·,·,·
Cc1c(C(=O)O)c(-c2ccccc2)nn1-c1ccccc1,1.1,-4.3*,-10,1.1,-6
CCN1C=C(Cc2ccc(F)cc2)C2=C(C1)C(c1ccc(F)cc1)C(C#N)=C(N)O2 (stereo not given),0.5,1.1,46,0.9,12
CCn1ncc(/C=N\NC(=O)c2cc(-c3ccc(C)cc3C)nc3ccccc23)c1C,0.1,-1.8,90*,0,97*
O=C(Nc1ccc(F)c(Cl)c1)c1ccc2c(=O)n3c(nc2c1)CCCCC3,1,-7.7*,3,0.9,8
N#CC(C(=O)NC1CCCCC1)c1nc2ccccc2nc1N1CCOCC1 (stereo not given),0.8,·,18,1,2
COc1ccc(NC(=O)CN2CCN(CC(=O)Nc3ccc(OC)c(OC)c3)CC2)cc1,0.9,-0.086,11,1.1,-8
CSc1nc(C)c(C(=O)Nc2ccccc2)c(C)c1C#N,0.3,-0.58,73*,0.7,33
CCCOc1cc(C)c(S(=O)(=O)NCCOC)cc1C,0.7,-0.14,28,0.7,26
O=C(Nc1ccon1)c1csc2c1CCCC2,1,0.041,-2,1,-2
SMILES,CYP2C19 act,Cav3 T inh,CYP2C19 inhib,CYP2C9 activ,CYP2C9 inhib
CCCCSC(=S)N(C)C1CCS(=O)(=O)C1 (stereo not given),0.5,0.45,49,0.7,29
Cc1ccccc1N1CCN(S(=O)(=O)c2ccccc2)CC1,·,-4.6*,·,·,·
CC(=O)N1c2ccccc2NC(=O)C1(C)C,1,0.8,1,1.1,-7
CS(=O)(=O)N(CC(=O)Nc1cc(Cl)ccc1Cl)c1ccccc1Cl,0,-4.7*,96*,0.2,77*
Cc1ccccc1OCCNc1ccc(C(F)(F)F)cc1[N+](=O)[O-],0.3,0.028,75*,0.6,37
CCCCCCCCOC(=O)CCn1[nH]c(=O)c2ccccc2c1=O,0.4,-1.1,61*,0.3,66*
O=C(c1ccc(F)cc1)N1CCN(c2ccc([N+](=O)[O-])c(N3CCCCC3)c2)CC1,0.8,-1.1,19,0.4,62*
O=C1CCCN1CCCNCC(=O)N1c2ccccc2Sc2ccccc21,0.9,0.65,8,0.9,10
NC(=O)C1CCN(c2nc(-c3ccccc3)nc3c2oc2ccccc23)CC1,1,-1.9,4,0.9,14
Cc1ccc(S(=O)(=O)N2CCC(O)(c3cccnc3)CC2)cc1,0.5,-2.5,54*,2.1*,-114
COCc1nnc(NC(=O)c2ccc(S(=O)(=O)N(C)c3ccccc3)cc2)o1,0.9,-0.56,5,0.2,77*
CCCn1c(SCC(=O)c2cc(C)c(C)cc2C)n[nH]c1=O,0.6,-0.55,38,0.3,74*
Cc1csc2nc(CCNS(=O)(=O)c3ccc4c(c3)OCCO4)cn12,0.4,0.13,62*,1.5,-52
O=S(Cc1ccc(Br)cc1)Cc1nnc(SCc2ccc(Cl)cc2)n1-c1ccccc1 (stereo not given),0.6,-2.1,37,0.5,52*
CCOC(=O)C1CCCc2c1[nH]c1c(C(N)=O)cccc21 (stereo not given),0.6,-0.58,39,0.5,53*
COC(=O)CN1C(=O)C(O)(CC(=O)c2ccc(C)cc2)c2ccccc21 (stereo not given),0.4,·,62*,0.7,32
COC(=O)NCc1cc2cc(Cl)ccc2[nH]1,·,-1.9,·,·,·
O=S(=O)(c1cccs1)N1CCN(C/C=C/c2ccccc2)CC1,0.1,·,86*,0.3,74*
O=C1C2C(c3ccccc3)C=CC(c3ccccc3)C2C(=O)N1CCCO (stereo not given),0.2,-1.4,82*,0.2,82*
O=C(NCc1cccc(C(F)(F)F)c1)C1CC(c2ccc(C(F)(F)F)cc2)=NO1 (stereo not given),·,-1.7,·,·,·
Clc1ccc(CSc2nnc(Cn3cnc4ccccc43)o2)cc1,0.5,-4.7*,45,0.3,67*
Cc1c(NC(=O)CSc2ccccc2C(=O)Nc2cccnc2)c(=O)n(-c2ccccc2)n1C,1.1,·,-6,0.9,9
CC(C)(C)CC(=O)N1CCC(c2nc3c(nnn3Cc3c(F)cccc3Cl)c(=O)[nH]2)CC1,0.5,2.2,52*,0.2,82*
COC(=O)c1ccc(O)c(Sc2cc(C(=O)OC)ccc2O)c1,0.1,·,88*,0,100*
CC(Oc1ccc(Cl)cc1)C(=O)Nc1nccs1 (stereo not given),0.6,-0.48,41,0.6,37
SMILES,CYP2C19 act,Cav3 T inh,CYP2C19 inhib,CYP2C9 activ,CYP2C9 inhib
Cc1cc(C)cc(-n2nnc(C(=O)NCc3ccc4c(c3)OCO4)c2N)c1,·,-5.4*,·,·,·
CCOc1ccccc1Nc1ccc(C(=O)O)cc1NC(C)=O,1,0.32,1,1,-1
CCN1CCN(c2nc(-c3ccncc3)nc3ccccc23)CC1,0.5,·,51*,0.7,30
CCOC(=O)C1(Nc2nccs2)Sc2ccccc2NC1=O (stereo not given),0.4,-0.87,64*,0.6,36
Cn1c(C(=O)N2CCN(Cc3ccc4c(c3)OCO4)CC2)cc2sccc21,0.3,-4.6,70*,1,4
O=C1c2ccccc2N2C(=O)c3ccccc3C2N1O (stereo not given),1,-0.54,-1,0.9,9
